# Experimental data published in PubChem BioAssay AID504467 (National Center for Advancing Translational Sciences (NCATS), 2011).
# The whole screen tested about 330,000 compounds, of which about 7,700 (2.3%) were called active. Roughly 26% stayed inconclusive and do not appear here. Calls come from the whole dose curve; as a rule, active = well fitted inhibition curve with a large enough effect; inconclusive = small, poorly fitted or top-dose-only effect, or effect the other way; inactive = flat fitted curve, though single readings scatter. Only a selection was taken, and actives are over-represented in it overall.
# Assay: qHTS screen for small molecules that inhibit ELG1-dependent DNA repair in human embryonic kidney (HEK293T) cells expressing luciferase-tagged ELG1; note: nearly all actives have a fitted effect of over 55% in size
# Details: HEK293T ELG1-luciferase reporter, luminescence, 16 h, DNA damage induced by 5-fluorouridine; series mostly up to 46.1 µM; activity change, negative = inhibition: at the top concentration
# In short: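 Cells (2,000 per well) received 5-fluorouridine plus test compound or DMSO and were incubated 16 hr at 37 °C, 5% CO2. Luciferase activity was read by luminescence 30 min after ONE-Glo addition; signal suppression marked inhibition of damage-induced ELG1 function.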
# % is set by controls: 0 for no effect and ±100 for the full control effect; potency is the fitted concentration of half-maximal effect.
SMILES,"activity change, negative = inhibition",Potency
N#Cc1ccccc1S(=O)(=O)N1CCN(Cc2c(O)ccc3ccccc23)CC1,-3.58% (inactive),
O=C(Nc1nnc(C2=COCCO2)o1)c1ccc([N+](=O)[O-])s1,-9.08% (inactive),
N#CC1=C(SCc2ccc(C#N)cc2)N=C(N)C(c2nc(-c3ccccc3)cs2)C12CCCCC2 (stereo not drawn),-13.3% (inactive),
COc1ccc(NC(=O)CN(C)C(=O)c2ccc(COc3ccccc3)o2)cc1,14.6% (inactive),
COc1ccc(-c2nnc(SCC(=O)NC3CCCCC3)o2)cc1OC,1.19% (inactive),
CC1Cc2ccccc2N1S(=O)(=O)c1cccc(C(=O)NCC(c2ccco2)N2CCCC2)c1 (stereo not drawn),1.24% (inactive),
COc1ccc(N2CCN(C3CCCCC3NS(=O)(=O)c3ccccc3)CC2)cc1 (stereo not drawn),-5.22% (inactive),
CSc1nc(C)cc(SC(C(C)=O)C(=O)Nc2ccccc2)n1 (stereo not drawn),4.04% (inactive),
NC(=O)c1sc2nc3c(c(-c4ccccc4)c2c1N)CCC3,,4.11 µM (active)
COc1cccc(NC(=S)NCCCN2CCOCC2)c1,16.7% (inactive),
CCC(C)n1c(-c2cc(OC)c(OC)c(OC)c2)nc2nc3ccccc3nc21 (stereo not drawn),,14.6 µM (active)
COC(=O)[C@]1(S(=O)(=O)c2ccccc2)C[C@@H]2ON=C(c3ccc(OC)cc3)[C@@H]2C1,3.37% (inactive),
O=C(CCNC(=O)c1ccccc1Cl)NCc1ccco1,4.02% (inactive),
Cc1ccc2c(CN3CCN(S(=O)(=O)c4ccccc4C(F)(F)F)CC3)cc(=O)oc2c1,,17.8 µM (active)
Cc1cccc(/C=N/NC(=O)CNc2cccc3ccccc23)n1,22.4% (inactive),
O=C1/C(=C\c2cccnc2)CN(Cc2ccccc2)C/C1=C\c1cccnc1,,3.66 µM (active)
O=C(CN1CCCCCC1)N1c2ccccc2Sc2ccc(C(F)(F)F)cc21,-11.8% (inactive),
COc1cccc(CNC(=O)C2CCCN(c3ncnc4c3nc3n4CCCCC3)C2)c1 (stereo not drawn),,18.3 µM (active)
Brc1ccc2c(c1)[C@H]1OCC[C@H]1[C@@H](c1cccs1)N2,,20.6 µM (active)
COc1cc(/C=C2\SC(=O)NC2=O)ccc1OCc1ccc(Cl)nc1,13.8% (inactive),
Cc1ccc(-c2cc(C(=O)Nc3nn[nH]n3)c3ccccc3n2)c(C)c1,14.1% (inactive),
CCn1nc(C(=O)Nc2ccc(N3CCOCC3)cc2)c2ccccc2c1=O,-3.51% (inactive),
COCCn1c(SCC(=O)Nc2cc(OC)ccc2OC)nc2c(c1=O)SC(C)C2 (stereo not drawn),-7.11% (inactive),
Cc1cccc(Nc2ccccc2C(=O)NCc2ccco2)c1C,-5.52% (inactive),

SMILES,"activity change, negative = inhibition",Potency
COc1ccc(-c2csc(NC(=O)c3ccc(N4C(=O)CCC4=O)cc3)n2)cc1OC,11.1% (inactive),
Cn1nccc1CNC(=O)c1ccnn1C,-1.3% (inactive),
O=C(Nc1ccccc1N1CCOCC1)c1ccc(OCc2cscn2)cc1,-20.9% (inactive),
COc1cc([N+](=O)[O-])ccc1NC(=S)N1CCN(c2ccccn2)CC1,-8.41% (inactive),
CC(C)CN(C(=O)COC(=O)c1ccc2ccccc2c1)c1c(N)n(Cc2ccccc2)c(=O)[nH]c1=O,-18.6% (inactive),
COc1ccc(C2=NS(=O)(=O)N(C)C(C(=O)NC(C)c3ccccc3)=C2)cc1 (stereo not drawn),-10.1% (inactive),
CN(C)c1cc[n+](Cc2ccccc2)cc1,,8.2 µM (active)
CCN(CC(=O)Nc1cc(Cl)ccc1C)C(=O)CSCc1ccccc1,0.543% (inactive),
FC(F)(F)c1nc2ccccc2nc1N/N=C/c1ccc(Cl)cc1,-5.61% (inactive),
COc1ccc(C)cc1NC(=O)CSc1nnc2ccc(-c3ccccn3)nn12,-10.6% (inactive),
Cc1nn(CC(=O)Nc2nc3ccccc3s2)c(C)c1[N+](=O)[O-],19.8% (inactive),
COc1ccc(CSc2nc(N3CCOCC3)c3c(c2C#N)CC(C)(C)OC3)cc1,,0.92 µM (active)
COc1ccc(C(=O)NC2CCN(C(=S)NCCc3ccccc3)CC2)cc1,-4.86% (inactive),
CC(=O)Nc1ccc(-c2csc(NC(=O)Nc3ccccc3)n2)cc1,,7.3 µM (active)
O=C(CSc1nnc(-c2cccs2)n1-c1ccccc1)NCc1ccco1,-7.53% (inactive),
CCN(CC(=O)NCCc1ccccc1)S(=O)(=O)c1ccc(C)cc1,-15.1% (inactive),
CCN(CC)C(=O)c1sc(NC(=O)c2ccco2)c(C#N)c1C,3.83% (inactive),
CCOC(=O)N1CCN(C(=O)c2ccccc2SCC(=O)NCC2CCCCC2)CC1,-0.248% (inactive),
O=C(NCCCN1CCOCC1)c1cn(-c2ccccc2)nc1-c1ccc(F)cc1,-4.58% (inactive),
COc1ccc(NC(=O)CC2SC(N3CCCCC3)=NC2=O)cc1OC (stereo not drawn),27.7% (inactive),
COCCN(CCOC)c1nc(N)c2c(N)nc3c(c2c1C#N)CC(=O)N3Cc1ccc(Cl)cc1,,5.17 µM (active)
Cc1cc(C)cc(NC(=O)C2CCCN(S(=O)(=O)c3ccc4[nH]c(=O)ccc4c3)C2)c1 (stereo not drawn),-7.94% (inactive),
COC(=O)COc1ccc(S(=O)(=O)N2CCOCC2)cc1,-1.32% (inactive),
COC(=O)c1ccc(CN2C(=O)NC(c3ccccc3)(c3ccccc3)C2=O)o1,2.4% (inactive),
